Reference: PubChem BioAssay AID1159580 (chemical genetic matrix, 2015)
Out of some 5,500 compounds screened, about 2,000 (36%) were called active. Another 18% or so got no clear call; they are omitted. Rule as the data show it: active = normalized growth mostly below about 0.91 (no sharp cut-off); inconclusive = no clear call, values can overlap the other calls; inactive = mostly above about 0.92. The list shows a part of the results.

Test: chemical genetic growth profiling, strain panel (AID 1159580);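 also: tested at 20 µM; growth read once vehicle control cultures reached saturation at 30 °C; 1 = growth at the plate median or of vehicle wells; lower values mean less growth of the strain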
Conditions: S. cerevisiae deletion strains, growth OD
[1] = locus YDL101C, strain DUN1, stronger effect = lower value
[2] = locus YHR030C, strain SLT2, stronger effect = lower value

Measured: normalized growth

Cc1onc(-c2ccc(Cl)cc2)c1-c1ccnn1C(=O)NC(C)C
inactive: locus YAL013W, strain DEP1, stronger effect = lower value 0.966 | locus YBR229C, strain ROT2, stronger effect = lower value 0.932 | locus YCL061C, strain MRC1, stronger effect = lower value 0.963 | [1] 0.974 | locus YDR150W, strain NUM1, stronger effect = lower value 0.96 | locus YEL061C, strain CIN8, stronger effect = lower value 0.94 | [2] 0.918 | locus YJR043C, strain POL32, stronger effect = lower value 0.949 | locus YLR039C, strain RIC1, stronger effect = lower value 0.989 | locus YLR262C, strain YPT6, stronger effect = lower value 1.02 | locus YML094W, strain GIM5, stronger effect = lower value 0.964 | locus YMR263W, strain SAP30, stronger effect = lower value 0.951 | locus YNL153C, strain GIM3, stronger effect = lower value 0.964 | locus YPL055C, strain LGE1, stronger effect = lower value 0.835 | locus YPR135W, strain CTF4, stronger effect = lower value 0.71
active: locus YGR078C, strain PAC10, stronger effect = lower value 0.92 | locus YHR087W, strain rtc3, stronger effect = lower value 0.906 | locus YJR075W, strain HOC1, stronger effect = lower value 0.73 | locus YKL190W, strain CNB1, stronger effect = lower value 0.906 | locus YLR058C, strain SHM2 (second series), stronger effect = lower value 0.92 | locus YLR085C, strain ARP6, stronger effect = lower value 0.591 | locus YMR219W, strain ESC1, stronger effect = lower value 0.933 | locus YNL298W, strain CLA4 (second series), stronger effect = lower value 0.836 | locus YNL322C, strain KRE1, stronger effect = lower value 0.921 | locus YNR030W, strain Alg12, stronger effect = lower value 0.804 | locus YPL241C, strain CIN2, stronger effect = lower value 0.789

Cc1cc(Cl)ccc1NNC(=O)c1sccc1Br
inactive: locus YAR019C, strain CDC15, stronger effect = lower value 0.928 | locus YBL105C, strain PKC1, stronger effect = lower value 0.925 | locus YBR135W, strain CKS1, stronger effect = lower value 0.927 | locus YBR136W, strain MEC1, stronger effect = lower value 0.921 | locus YBR160W, strain CDC28, stronger effect = lower value 0.918 | locus YDL017W, strain CDC7, stronger effect = lower value 0.928 | locus YDL028C, strain MPS1, stronger effect = lower value 0.929 | [1] 0.917 | locus YDL108W, strain KIN28, stronger effect = lower value 0.932 | locus YDL132W, strain cdc53, stronger effect = lower value 0.918 | locus YDL214C, strain PRR2, stronger effect = lower value 0.872 | locus YDR052C, strain DBF4, stronger effect = lower value 0.931 | locus YDR054C, strain cdc34, stronger effect = lower value 0.908 | locus YDR226W, strain ADK1, stronger effect = lower value 0.922 | locus YDR477W, strain SNF1, stronger effect = lower value 0.871 | locus YER123W, strain YCK3, stronger effect = lower value 0.81 | locus YER133W, strain GLC7, stronger effect = lower value 0.851 | locus YFL009W, strain cdc4, stronger effect = lower value 0.925 | locus YFL029C, strain CAK1, stronger effect = lower value 0.921 | locus YFR003C, strain YPI1, stronger effect = lower value 0.924 | locus YFR019W, strain FAB1, stronger effect = lower value 0.895 | locus YFR028C, strain CDC14, stronger effect = lower value 0.924 | locus YGR040W, strain KSS1, stronger effect = lower value 0.844 | locus YGR052W, strain FMP48, stronger effect = lower value 0.908 | locus YGR092W, strain DBF2, stronger effect = lower value 0.784 | locus YHR079C, strain IRE1, stronger effect = lower value 0.862 | locus YHR082C, strain KSP1, stronger effect = lower value 0.879 | locus YHR205W, strain SCH9, stronger effect = lower value 0.844 | locus YIL147C, strain SLN1, stronger effect = lower value 0.928 | locus YJL095W, strain BCK1, stronger effect = lower value 0.714 | locus YJL128C, strain PBS2, stronger effect = lower value 0.895 | locus YJL157C, strain FAR1, stronger effect = lower value 0.85 | locus YJR016C, strain ILV3, stronger effect = lower value 0.935 | locus YJR066W, strain TOR1 (second series), stronger effect = lower value 0.862 | locus YJR066W, strain TOR1, stronger effect = lower value 0.886 | locus YKL048C, strain ELM1, stronger effect = lower value 0.896 | locus YKL067W, strain YNK1, stronger effect = lower value 0.873 | locus YKL101W, strain HSL1, stronger effect = lower value 0.872 | locus YKL193C, strain SDS22, stronger effect = lower value 0.92 | locus YKL203C, strain TOR2, stronger effect = lower value 0.921 | locus YLR133W, strain CKI1, stronger effect = lower value 0.849 | locus YLR403W, strain SFP1, stronger effect = lower value 0.838 | locus YML070W, strain DAK1, stronger effect = lower value 0.842 | locus YMR001C, strain CDC5, stronger effect = lower value 0.918 | locus YMR205C, strain PFK2 (second series), stronger effect = lower value 0.87 | locus YMR277W, strain FCP1, stronger effect = lower value 0.921 | locus YNL006W, strain LST8, stronger effect = lower value 0.925 | locus YNL020C, strain ARK1, stronger effect = lower value 0.862 | locus YNL161W, strain CBK1, stronger effect = lower value 0.923 | locus YNL183C, strain NPR1, stronger effect = lower value 0.851 | locus YNL207W, strain RIO2, stronger effect = lower value 0.906 | locus YNL222W, strain SSU72, stronger effect = lower value 0.925 | locus YNL307C, strain MCK1 (second series), stronger effect = lower value 0.785 | locus YOL078W, strain AVO1, stronger effect = lower value 0.916 | locus YOL136C, strain PFK27, stronger effect = lower value 0.825 | locus YOR061W, strain CKA2, stronger effect = lower value 0.868 | locus YOR119C, strain RIO1, stronger effect = lower value 0.92 | locus YOR231W, strain MKK1, stronger effect = lower value 0.824 | locus YOR329C, strain SCD5, stronger effect = lower value 0.913 | locus YPL031C, strain PHO85, stronger effect = lower value 0.867 | locus YPL153C, strain RAD53, stronger effect = lower value 0.855 | locus YPL204W, strain HRR25, stronger effect = lower value 0.838 | locus YPL209C, strain IPL1, stronger effect = lower value 0.911 | locus YPR025C, strain CCL1, stronger effect = lower value 0.925 | locus YPR106W, strain ISR1, stronger effect = lower value 0.912 | locus YPR111W, strain DBF20, stronger effect = lower value 0.919 | strain NNK1, stronger effect = lower value 0.915 | strain TSCII, stronger effect = lower value 0.92
active: [2] 0.489 | locus YLR113W, strain HOG1, stronger effect = lower value 0.715 | locus YPL256C, strain CLN2, stronger effect = lower value 0.793
